Methyltransferases = Primary Screen for Target Class Profiling of Small Molecule Inhibitors of Methyltransferases. 25,000 tested, 3.9% active. calls only at 40 µM. purified enzyme, MTase-Glo SAH luminescence; stronger effect = lower value; call rule not given here
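Each enzyme was reacted with SAM and its substrate, with compounds tested once at 40 uM; SAH formed was read by MTase-Glo luminescence.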
Large screens that a line does not name were inactive. Shown is part of a subset that was picked to be rich in hits.

CCOC(=O)Cc1c(-c2ccccc2)c2cc(Br)ccc2[nH]c1=O	none
COc1cc(C(=O)N2CCC(N3CCN(C)CC3)CC2)ccc1Nc1ncc2c(n1)N(C)c1ccccc1C(=O)N2C	none
CC1(C(=O)NC2CCCCCC2)Cn2c(nc3ccccc32)C(=O)N1C1CCCCCC1 (stereo not drawn)	none
C[S+](=O)([O-])N1CC2(Cc3ccccc3N(C(=O)Cc3ccc(F)cc3)C2)C1	none
CCN(CC)CCCN1C(=O)c2ccc(-c3ccco3)n2CC1(C)C(=O)NC1CCCCC1 (stereo not drawn)	none
CCN(CC)CCCNS(=O)(=O)c1ccc2[nH]c(=O)[nH]c2c1	none
CC(C)(O)C1CC=C(C(=O)OC[C@H]2O[C@@H](Oc3cc(C(=O)O)cc(O)c3O)[C@H](O)[C@@H](O)[C@@H]2O)CC1 (stereo partly drawn)	Methyltransferases active
COc1cccc(C(=O)Cn2nc3n(C(C)C)c(=O)c4ccc(C(=O)NC5CCCCC5)cc4n3c2=O)c1	none
Cc1ccc(CNC(=O)Cn2nc3n(CCc4ccccc4)c(=O)c4ccccc4n3c2=O)cc1	none
CCN1CCC[C@@H]1CNC(=O)c1ccc2c(c1)NC(=O)/C(=C/c1ccccc1F)S2	Methyltransferases active
COc1cccc(N2C(=O)c3cc4occc4n3CC2(C)C(=O)NC2CCCC(C)C2C)c1 (stereo not drawn)	none
CC(C)NC(=O)c1ccc2c(=O)n(C(C)C)c3nn(Cc4cccc(F)c4)c(=O)n3c2c1	none
CCCc1cc2c(-c3ccccc3)cc(=O)oc2cc1OCc1ccc(C(=O)O)o1	Methyltransferases active
Cc1cc2[nH]c(=O)[nH]c2cc1S(=O)(=O)Nc1ccccc1	none
CC/C=C/CC1=C(CCCCC(CCC(=O)O)OC(C)=O)CCC1=O (stereo not drawn)	none
O=C(NCc1ccc(Cl)cc1)c1ccc2ccnn2c1	none
Fc1ccc2c(c1)C1C=CCC1C(c1ccc(Cl)cc1)N2 (stereo not drawn)	none
O=C(c1ccc(-c2ccc(O)cc2)cc1)N1CCOC2(CNCCOC2)C1 (stereo not drawn)	none
Cc1ccc(Cl)cc1N1C(=O)c2cc3sccc3n2CC1(C)C(=O)NC1CCCCC1 (stereo not drawn)	none
COc1ccc(CNC(=O)CCC2CCCN(C(=O)CCN3CCCCO3)C2)c(OC)c1 (stereo not drawn)	none
CC(C)Cn1c(=O)c2ccc(C(=O)NC(C)C)cc2n2c(SCc3ccccc3)nnc12	none
COC(=O)CC1OC(C)C2=C(O)c3c(O)cccc3C(=O)C23OC13 (stereo not drawn)	Methyltransferases active
COc1ccccc1CNC(=O)C1(C)Cn2nc(-c3ccccc3)cc2C(=O)N1c1ccc(C(C)C)cc1 (stereo not drawn)	none
Cc1ccc(N2C(=O)c3cc(C(C)(C)C)nn3CC2(C)C(=O)NCc2ccccc2)cc1C (stereo not drawn)	none
O=C(Cn1nc2nc(Nc3ccc(F)cc3)ccn2c1=O)Nc1ccc2c(c1)OCCO2	none
COc1ccccc1CN1C(=O)c2cc3ccccc3n2CC1(C)C(=O)NCCC(C)C (stereo not drawn)	none
C[C@@H]1CN(c2c(F)c(F)c3c(=O)c(C(=O)O)cn(C4CC4)c3c2F)C[C@H](C)N1	none
Nc1nc(-n2cc(C(=O)O)c(=O)c3cc(F)c(N4CC(O)C4)c(Cl)c32)c(F)cc1F	Methyltransferases active
C#CCNCc1cc2cc(OCc3ccccc3)ccc2[nH]1	none
Cc1c(Cl)cccc1N1C(=O)c2cc3occc3n2CC1(C)C(=O)NC1CCCC(C)C1C (stereo not drawn)	none
CC1CCC(NC(=O)C2(c3ccccc3)Cn3c(cc4sccc43)C(=O)N2Cc2ccccc2)CC1 (stereo not drawn)	none
CCOc1ccccc1CNC(=O)c1cc2n(n1)CC(C)(C(=O)NCc1ccc(F)cc1)N(C)C2=O (stereo not drawn)	none
CCCNC(=O)c1cc2n(n1)CC(C)(C(=O)NCc1ccccc1)N(C)C2=O (stereo not drawn)	none
O=C(CCc1nnc2n(Cc3ccccc3Cl)c(=O)c3ccccc3n12)NC1CCCCC1	none
COc1ccc2cc3c(NC(=O)c4ccco4)nn(C)c3nc2c1	none
C[C@H]1[C@H](O)O[C@@H]2O[C@@]3(C)CC[C@H]4[C@H](C)CC[C@@H]1[C@@]24OO3	none
COC(=O)COc1cc2oc(=O)cc(-c3ccccc3)c2cc1Cl	none
CC(C)CCn1c(=O)c2ccc(C(=O)NC3CCCC3)cc2n2c(=O)n(Cc3cccc(Cl)c3)nc12	none
CCOc1ccc(CN2C(=O)c3cc(C(C)(C)C)nn3CC2(C)C(=O)NCc2ccccc2)cc1 (stereo not drawn)	none
C[C@@]1(C2CCCC2)Cc2cc(OCC(=O)O)c(Cl)c(Cl)c2C1=O	Methyltransferases active
O=C(OC[C@H]1O[C@H](O[C@]2(CO)O[C@H](CO)[C@@H](O)[C@@H]2O)[C@H](O)[C@@H](O)[C@@H]1O)c1ccccc1	none
CC(C)n1c(=O)c2ccc(C(=O)NC3CCCC3)cc2n2c(=O)n(Cc3ccccc3)nc12	none
O=[S+]1([O-])N(Cc2ccccc2)C[C@@H](O)[C@]12CCN(Cc1ccc(C(F)(F)F)nc1)C2	none
CN1C(=O)c2cc(C(=O)NC3CCCCCC3)nn2CC1(C)C(=O)NC1CCCC1 (stereo not drawn)	none
